From PubChem
TcdB inh = inhibitors of Clostridioides difficile toxin B glycohydrolase. P18177. TcdB glycohydrolase enzymatic assay, plate reader. inhibition, % at 9.99 µM. 0.24% of 350,000 active. AID 652162; in the data active = inhibition above about 10%
Mtb hypoxia rep = reduces hypoxia-regulated biosensor signal in M. tuberculosis. M. tuberculosis hypoxia-regulated fluorescent reporter, fluorescence. 0.1% of 300,000 active. fluorescence inhibition, % (no concentration beside the values); in the data active = fluorescence inhibition mostly above about 23%, no sharp cut-off; inactive = mostly below about 17%
PrP UTR inh = suppresses PrP 5' UTR mRNA reporter expression; cell-based PrP 5' UTR mRNA reporter, plate reader; 0.35% of 340,000 active; inhibition, % (concentration not given with the values); AID 488862; in the data active = inhibition above about 52%; note: 0 = median of the neutral control wells
SSB-PriA inh = inhibitors of Klebsiella pneumoniae PriA binding to SSB C-terminal tail. AlphaScreen SSBct-PriA binding, biotinylated peptide. inhibition, % at 33 µM. 0.6% of 430,000 active; in the data active = inhibition mostly above about 37%, no sharp cut-off; inactive = mostly below about 20%;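 note: plate controls were negative control peptide for no effect and reference peptide for full effect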
FadD28 FP inh = inhibitors of Mycobacterium tuberculosis FadD28 bisubstrate binding; FadD28 bisubstrate probe binding, fluorescence polarization; inhibition, % at 12.5 µM; 0.22% of 360,000 active; in the data active = inhibition above about 8.5%, passing the limit was not always enough
Mtb BioA inh = blocks M. tuberculosis BioA enzyme activity | purified M. tuberculosis BioA enzyme, plate reader | inhibition, % at 9.99 µM | 0.096% of 360,000 active; in the data active = inhibition above about 40%
Starred values were filed as active, the others as inactive; . = not tested or not shown; ! = not active in a repeat. Compounds with a hit are over-represented: about 1% of the library has one in this group of screens.

SMILES	TcdB inh	Mtb hypoxia rep	PrP UTR inh	SSB-PriA inh	FadD28 FP inh	Mtb BioA inh
Cc1ccc2oc(-c3ccco3)nc2c1	.	15	-68	6	-3	0
C(=NOCc1ccccc1)c1ccccn1	-3	.	.	.	0	-3
Cc1oc(-c2ccccc2)nc1CSc1nc2c(c(=O)[nH]1)CCC2	1	0	-6	-1	0	-1
CCc1cccc2c(C(=O)CN3C(=O)NC4(CCCCCC4)C3=O)c[nH]c12	1	8	0	3	53*	-1
O=C(COc1ccc2ccccc2c1)NNC(=O)Cc1ccccc1	0	-6	-14	-13	-3	-2
CC(=O)C1C=CC(C)(C(=O)O)C2C=C(C)C(=O)C(C)(O)C12 (stereo unspecified)	1	16	-9	-3	-4	2
COc1ccccc1-c1cc(C(=O)Nc2sc3c(c2C#N)CCC(C)C3)c2ccccc2n1 (stereo unspecified)	.	.	-12	-9	-1	0
COc1ccc(C)cc1NC(=O)CSc1cc(-c2ccccn2)nc(C)n1	.	.	.	42	.	.
O=C(c1ccc([N+](=O)[O-])cc1)N1CCN(Cc2nc(C3CC3)cs2)CC1	.	.	.	-20	.	.
CCc1ccc(Nc2ccc(S(=O)(=O)N3CCOCC3)cc2[N+](=O)[O-])cc1	.	12	-55	61*	0	0
Cc1c(Cl)cccc1NC(=O)C1Cc2ccccc2CN1C(=O)c1ccccc1 (stereo unspecified)	11*	0	-9	-6	-4	.
O=C(Nc1ccc(Br)cc1F)C1CCCN(S(=O)(=O)c2cnc[nH]2)C1 (stereo unspecified)	0	.	-10	-16	-2	-1
CCOc1ccccc1NC(=O)CN1CCN(c2nccn2-c2cccc(Cl)c2)CC1	.	.	.	59*	.	.
CN=c1scc(-c2ccccc2Br)n1N=Cc1ccc[nH]1	.	4	.	.	.	.
O=C(Nc1ccc(N2CCOCC2)c(Cl)c1)c1ccc2c(c1)OCCO2	21*	2	-16	-11	1	-1
CCc1cccc2c(C(=O)COC(=O)c3ccc([N+](=O)[O-])s3)c[nH]c12	0	8	-12	26	33*	.
O=C(COC(=O)c1ccc[nH]c1=O)Nc1ccc(S(=O)(=O)N2CCCC2)cc1	1	-2	-25	2	-4	.
Cc1ccc(CNc2ccc(O)cc2)cc1	.	.	-19	53	12*	0
CCc1nnc(NS(=O)(=O)c2ccc(NC(=S)NC(=O)c3cccnc3)cc2)s1	0	15	3	-3	-3	.
COc1ccc(Cc2cc(NCc3ccccc3)c3ncn(C(C)C)c3c2)cc1	-1	8	10	66*	1	0
Cc1cc(Nc2ccc(NC(=O)Cc3c[nH]c4ccccc34)cc2)nc(N2CCCC2)n1	.	.	.	45*	.	.
O=C(C[C@@H]1C[C@H]2c3cc(NC(=O)c4cccnc4)ccc3O[C@H]2[C@H](CO)O1)NCC(F)(F)F	-1	.	.	.	.	18
COc1ccccc1CNC(=O)C[C@@H]1C[C@@H]2c3cc(NC(=O)c4cccnc4)ccc3O[C@@H]2[C@@H](CO)O1	0	.	.	.	.	20
CCN(CC)c1ccc(/C=C2/C(=O)c3ccc(C(=O)O)cc3C2=O)cc1	2	6	-75	-3	18*	.
COc1ccccc1-c1nc(C#N)c(N2CCN(c3ccccc3)CC2)o1	.	13	-4	51*	-5	0
SMILES	TcdB inh	Mtb hypoxia rep	PrP UTR inh	SSB-PriA inh	FadD28 FP inh	Mtb BioA inh
Nc1ccccc1Nc1cc(-c2ccccc2)nn1-c1cccc(Cl)c1	-1	10	-5	59*	-2	.
CC(C)N(C(=O)Nc1ccc2nccnc2c1)C(C)C	.	.	-22	79*	-4	-1
COc1ccc(C(=O)C2CCCN(C(=O)c3ccnn3C)C2)c(C)c1 (stereo unspecified)	2	5	-16	0	2	7
Oc1cc(-c2cccnc2)cc2cccnc12	-7	3	-15	54*	0	-1
O=C(CCS(=O)(=O)Cc1ccccc1)N1CCN(c2ccccc2)CC1	.	9	-5	3	0	.
COc1cc2[nH]c3c(=O)n(CC(=O)NCc4ccc(C)o4)cnc3c2cc1OC	.	.	.	2	.	.
O=C(O)CCN1C(=O)/C(=C\c2ccncc2)SC1=S	-5	38*	-20	4	-1	-1
Oc1ccc(CN2CCCc3ccccc32)c2cccnc12	.	.	-13	16	-6	.
Cc1ccc2c3c([nH]c2c1)C(=O)CC(C)(C)S3	1	4	5	-5	-13	-1
C/C=C1\NC(=O)[C@H](CC(N)=O)N(C)C(=O)C([C@@H](C)O)NC(=O)C(CCCc2ccc(OC)cc2)NC(=O)[C@H](C(C)C)NC(=O)/C(=C\C)NC(=O)[C@H](O)[C@@H](C[C@@H](O)CCCCCCC)NC(=O)[C@H](C)NC(=O)CN(C)C(=O)[C@H](CCC(N)=O)NC1=O (stereo partly specified)	1	1	-17	-9	11*	5
S=C(NCCc1ccccc1)Nc1ncccn1	11*	12	-50	-14	-1	0
Cc1ccccc1OCC(=O)OCC(=O)c1ccc(OC(=O)c2ccccc2)cc1	.	0	7	67*	0	-4
O=C(NC(=S)N1CCN(c2ccc(Cl)cc2[N+](=O)[O-])CC1)c1cccs1	.	.	-3	39*	1	3
O=[N+]([O-])c1ccc(Cl)cc1Sc1nc2ccccc2o1	1	1	-37	49*	-6	1
C[C@H]1C=C(C(=O)NCc2nc3ccccc3[nH]2)O[C@@H](OCc2ccc(CO)cc2)C1	11*!	.	-22	-10	0	3
CCCCC(=O)NC(=S)Nc1cc([N+](=O)[O-])ccc1OC	2	10	-22	-10	-3	-1
O=C(O)CC1S/C(=N\N=C2\CSC(=O)N2)NC1=O (stereo unspecified)	.	.	.	64*	.	.
COc1ccc(N=C2S/C(=C\c3ccc(OCC(=O)O)cc3)C(=O)N2CCc2c[nH]c3ccccc23)cc1	1	-4	-5	51*	-1	.
O=C(CSc1ccc(-c2ccccn2)nn1)Nc1ccccc1Cl	.	.	.	65*	.	.
COc1ccc(NS(=O)(=O)c2nnc(NC(=O)c3ccccc3F)s2)cc1	0	3	-14	100*	-2	0
CCOc1ccccc1NC(=O)CSc1nnc(-c2ccco2)n1Cc1ccco1	.	-1	-2	-3	-1	7
Cn1c(C(=O)c2ccccc2[N+](=O)[O-])nc2ccccc21	3	2	-29	39*!	-2	.
Cc1ccc(NS(=O)(=O)c2cc([N+](=O)[O-])ccc2NNC(=S)Nc2cccc(Cl)c2)c(C)c1	.	-11	-12	68	8.6*	.
c1ccc(Nc2nc(-c3ccccn3)cs2)cc1	.	0	-90	37	1	3
Cc1oc2ccc(OCc3ccccc3F)cc2c1C(=O)O	.	-1	-3	-10	-4	-1
CCCNC(=O)c1cc2nc(-c3ccccc3)cc(C(F)(F)F)n2n1	.	2	14	-2	2	0
Cc1ccccc1OCC(O)CN1CCN(CCN2C(=O)c3cccc4cccc(c34)C2=O)CC1 (stereo unspecified)	0	-4	-16	34	-4	.
Cc1cc(C(=O)N2CCN(Cc3ccccc3)CC2)ccc1[N+](=O)[O-]	12*	10	2	-6	-1	1
